Source: PubChem
This is a sample that favours compounds with a hit; in the whole collection about 19% have one here.
HT1080-NT tox: kills 2HG-producing HT-1080-NT fibrosarcoma cells. HT-1080-NT fibrosarcoma viability, CellTiter-Glo ATP luminescence, 48 h. AID 686970. 1.6% of 360,000 active. Potency, µM (titrated, usually from 46.1 µM), hits mostly cytotoxic;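 also: NT is the 2HG producing partner of a matched IDH1 knockdown line; nearly all actives have a fitted effect of over 55% in size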
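Viability by CellTiter-Glo luminescence after 48 h compound exposure at 37C of HT-1080-NT cells (750/well, RPMI, 5% FBS). % activity scaled between DMSO wells and medium-only wells, then curve-fitted and categorized by curve class.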
DT40 TDP1 no CPT: qHTS for Inhibitors of human tyrosyl-DNA phosphodiesterase 1 (TDP1): qHTS in cells in absence of CPT | DT40 Tdp1-/- hTDP1 cells, no CPT, ATP luminescence, 48 h | Potency, µM (titrated, usually from 46.2 µM), usual class: inhibitors | 15% of 420,000 active | AID 686978, 2013; also: nearly all actives have a fitted effect of over 55% in size
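A cellular qHTS used chicken DT40 cells lacking endogenous Tdp1 but carrying stably transfected human TDP1. Compounds were applied without camptothecin, and cell growth kinetics were judged by ATP-dependent luminescence after ≥48 hr.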
IL1B secr inh: inflammasome signaling inhibition, IL-1 beta readout | 4.7% of 360,000 active | THP-1 LPS/ATP IL-1B secretion, AlphaLISA, 16 h; hits give low values | activity change, % at 57.5 µM; in the data active = activity change below about -50%; inconclusive = mostly about -30% to -49%
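THP-1 cells pretreated 1 hr with compounds (up to 57.5 uM final), then stimulated with LPS (250 ng/mL final) plus ATP (1.25 mM final); secreted IL-1B measured by AlphaLISA after 16 hr, decreased signal indicating inhibition.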
HT1080 IDH1KD tx: HT-1080 IDH1 knockdown cell toxicity (counter line); 2% of 360,000 active; AID 686971; HT-1080 IDH1 knockdown viability, ATP luminescence, 48 h; Potency, µM (titrated, usually from 46.1 µM), actives largely listed as cytotoxic
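Luminescent ATP read-out (CellTiter-Glo, 10 min at room temperature) after 48 h compound exposure at 37 °C gave viability of IDH1-knockdown HT-1080 cells. Activity was normalised to DMSO and cell-free wells, then fitted as concentration-response curves.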
DT40 TDP1 CPT: growth inhibition of DT40 Tdp1-/-;hTDP1 cells with camptothecin (screen for TDP1 inhibitors). Potency, µM (titrated, usually from 46.2 µM), actives largely listed as inhibitors. chicken DT40 Tdp1-/-;hTDP1 cells + 20 nM CPT, ATP luminescence, 48 h. AID 686979. 12% of 420,000 active; also: nearly all actives have a fitted effect of over 55% in size
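Chicken DT40 Tdp1-/- cells stably complemented with human TDP1 were seeded at 400 cells/well in medium containing 20 nM camptothecin, exposed to pin-transferred compounds, and grown at 37 °C for at least 48 hr. Viability was read as ATP luminescence.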
Hits are given with their value; [ ] = another dose, or the depositor's remark. Unless noted, calls follow the shape of the dose curve; as a rule, active = well fitted curve in the direction sought with a large enough effect; inconclusive = small, poorly fitted or top-dose-only effect, or another doubt; inactive = no such curve, though single readings can be large; an effect the other way counts as inactive or inconclusive.

COCCNC(=O)c1c(NC(=O)c2ccco2)n(Cc2ccccc2)c2nc3ccccc3nc12 was read as HT1080-NT tox inactive, DT40 TDP1 no CPT 20.6µM, IL1B secr inh inactive, HT1080 IDH1KD tx inactive and DT40 TDP1 CPT inconclusive.
Screening CCCCOc1ccc(CNC(=O)c2cc3n(n2)CCCN(Cc2ccc(C)cc2)C3=O)cc1 returned DT40 TDP1 no CPT 13µM and DT40 TDP1 CPT 21µM.
`Cc1ccc2c(c1)CCCN2N=O` gave HT1080-NT tox inactive, DT40 TDP1 no CPT inactive, IL1B secr inh inactive, HT1080 IDH1KD tx inactive and DT40 TDP1 CPT inconclusive.
For O=C1CCN(C(=O)CCCn2c(=O)oc3ccccc32)CC1 the results were HT1080-NT tox inactive, DT40 TDP1 no CPT inactive, IL1B secr inh inactive, HT1080 IDH1KD tx inactive and DT40 TDP1 CPT inactive.
For COCCCNC(=O)c1c(NC(=O)c2ccccc2Cl)n(Cc2ccccc2)c2nc3ccccc3nc12 the results were HT1080-NT tox inactive, DT40 TDP1 no CPT inactive, IL1B secr inh inactive, HT1080 IDH1KD tx inactive and DT40 TDP1 CPT inactive.
Cc1ccccc1-n1c(O)c(/C=C2/C(c3ccccc3)=Nc3ccccc32)c(=O)[nH]c1=O was read as HT1080-NT tox inconclusive, DT40 TDP1 no CPT 4.61µM, IL1B secr inh inconclusive, HT1080 IDH1KD tx inconclusive and DT40 TDP1 CPT 4.61µM.
Cc1cccc(Cn2c(=O)n(CC3CCC(C(=O)N4CCC(C)CC4)CC3)c(=O)c3sccc32)c1 (configuration not stated) was read as DT40 TDP1 no CPT 16.4µM and DT40 TDP1 CPT 20.6µM.
Cc1cccc(C)c1OCC(=O)Nc1ccc(Cl)cc1C(=O)c1ccccc1 was read as DT40 TDP1 no CPT inactive and DT40 TDP1 CPT inactive.
O=C(Cn1cc(C(=O)c2ccccc2F)c2ccccc21)NC1CC1 was read as HT1080-NT tox inactive, DT40 TDP1 no CPT inactive, IL1B secr inh inactive, HT1080 IDH1KD tx inactive and DT40 TDP1 CPT inactive.
`CCC(NC(=O)OC(C)(C)C)C(=O)Oc1cc(C)cc2oc(=O)c3c(c12)CCC3` (configuration not stated) gave HT1080-NT tox inactive, DT40 TDP1 no CPT 12µM, IL1B secr inh inactive, HT1080 IDH1KD tx inactive and DT40 TDP1 CPT 21µM.
CCOc1ccc(N=Cc2c(O)n(CCc3ccc(OC)c(OC)c3)c(=O)[nH]c2=O)cc1 was read as HT1080-NT tox inactive, DT40 TDP1 no CPT 16.4µM, IL1B secr inh inactive, HT1080 IDH1KD tx inactive and DT40 TDP1 CPT inconclusive.
For C[C@H]1CC[C@]2(NC1)O[C@H]1C[C@H]3[C@@H]4CC[C@H]5C[C@@H](O[C@@H]6O[C@H](CO)[C@H](O[C@@H]7O[C@H](CO)[C@@H](O)[C@H](O[C@@H]8OC[C@@H](O)[C@H](O)[C@H]8O)[C@H]7O[C@@H]7O[C@H](CO)[C@@H](O)[C@H](O)[C@H]7O)[C@H](O)[C@H]6O)CC[C@]5(C)[C@H]4CC[C@]3(C)[C@H]1[C@@H]2C the results were DT40 TDP1 no CPT 1.68µM and DT40 TDP1 CPT 1.88µM.
Screening COc1cc2c3cc1Oc1c(OC)c(OC)cc4c1[C@@H](Cc1ccc(O)c(c1)Oc1ccc(cc1)C[C@@H]3N(C)CC2)N(C)CC4 returned DT40 TDP1 no CPT inactive and DT40 TDP1 CPT inconclusive.
Screening c1cc(CNCCc2ccc3c(c2)OCO3)ccn1 returned HT1080-NT tox inactive, DT40 TDP1 no CPT inactive, IL1B secr inh inactive, HT1080 IDH1KD tx inactive and DT40 TDP1 CPT inactive.
For COc1ccc(CN2Cc3cnnn3-c3ccccc3C2c2ccccc2)cc1 (configuration not stated) the results were HT1080-NT tox inconclusive, DT40 TDP1 no CPT 16µM, IL1B secr inh inactive, HT1080 IDH1KD tx inconclusive and DT40 TDP1 CPT 16µM.
Screening CC1CCCC(C)N1c1nnc(NC(=O)Cn2c(=O)oc3ccccc32)s1 (configuration not stated) returned HT1080-NT tox inactive, DT40 TDP1 no CPT 13µM, IL1B secr inh inactive, HT1080 IDH1KD tx inactive and DT40 TDP1 CPT inactive.
O=C(Nc1ccc(Oc2ccc(Cl)cc2)c(Cl)c1)c1cc(I)cc(I)c1O was read as HT1080-NT tox inconclusive, DT40 TDP1 no CPT inconclusive, IL1B secr inh inactive, HT1080 IDH1KD tx inconclusive and DT40 TDP1 CPT inconclusive.
`CCCCSc1nc2c(cnn2-c2ccccc2)c(=O)n1N` gave HT1080-NT tox inactive, DT40 TDP1 no CPT inconclusive, IL1B secr inh -51, HT1080 IDH1KD tx inactive and DT40 TDP1 CPT inactive.
Screening CCN(CC)C(=O)COc1cc(C)cc2oc(=O)c3c(c12)CCCC3 returned HT1080-NT tox inactive, DT40 TDP1 no CPT inconclusive, IL1B secr inh -50.2, HT1080 IDH1KD tx inactive and DT40 TDP1 CPT inconclusive.
For O=c1[nH]c(=O)n(Cc2ccccc2Cl)c(O)c1C=Nc1ccc(F)cc1 the results were HT1080-NT tox inactive, DT40 TDP1 no CPT inactive, IL1B secr inh inactive, HT1080 IDH1KD tx inactive and DT40 TDP1 CPT inactive.
Screening Cc1cc(C)cc(NC2=NCCCS2)c1 returned HT1080-NT tox inactive, DT40 TDP1 no CPT inactive, IL1B secr inh inactive, HT1080 IDH1KD tx inactive and DT40 TDP1 CPT inconclusive.
`CC(=O)OC12COC1CC(O)C1(C)C(=O)C(O)C3=C(C)C(O)CC(O)(C(OC(=O)c4ccccc4)C21)C3(C)C` (configuration not stated) gave HT1080-NT tox inconclusive, DT40 TDP1 no CPT 1.03µM, IL1B secr inh inactive, HT1080 IDH1KD tx inconclusive and DT40 TDP1 CPT 1.16µM.
Screening COc1ccc(CCC(=O)NCCc2cnc[nH]2)cc1 returned HT1080-NT tox inactive, DT40 TDP1 no CPT inactive, IL1B secr inh inactive, HT1080 IDH1KD tx inactive and DT40 TDP1 CPT inactive.
CCC(=O)N1N=C(c2c(O)n(CCc3ccccc3)c(=O)[nH]c2=O)CC1c1ccc(OC)c(OC)c1 (configuration not stated) was read as HT1080-NT tox inconclusive, DT40 TDP1 no CPT inconclusive, IL1B secr inh inactive, HT1080 IDH1KD tx inconclusive and DT40 TDP1 CPT inconclusive.
CN(C)CCN=Cc1c(O)n(-c2cccc(C(F)(F)F)c2)c(=O)[nH]c1=O was read as HT1080-NT tox inactive, DT40 TDP1 no CPT inactive, IL1B secr inh inactive, HT1080 IDH1KD tx inactive[9.24 µM] and DT40 TDP1 CPT inactive.
CCN(CC)c1ccc(/C=C2/C(=O)NC(=O)N(CC3CCCO3)C2=O)cc1 (configuration not stated) was read as HT1080-NT tox inactive, DT40 TDP1 no CPT inactive, IL1B secr inh inactive, HT1080 IDH1KD tx inactive and DT40 TDP1 CPT inactive.
CC12CN3CCN(CC(C3)/C1=N/NC(N)=O)C2 was read as HT1080-NT tox inactive, DT40 TDP1 no CPT inactive, IL1B secr inh inactive, HT1080 IDH1KD tx inactive and DT40 TDP1 CPT inactive.
`O=S1(=O)N(CCN2CC=C(c3c[nH]c4cc(F)ccc34)CC2)c2cccc3c2N1CCC3` gave HT1080-NT tox 13µM, DT40 TDP1 no CPT 16.4µM, IL1B secr inh -58.8, HT1080 IDH1KD tx 16.4µM and DT40 TDP1 CPT 9.2µM.
`Cc1ccc(CN2CCSc3ccc(C(=O)N4CCC5(CC4)OCCO5)cc32)cc1` gave HT1080-NT tox inactive, DT40 TDP1 no CPT inconclusive, IL1B secr inh inconclusive, HT1080 IDH1KD tx inactive and DT40 TDP1 CPT inconclusive.
